The values below come from PubChem BioAssay (EPA / NIEHS).

Structures are written as SMILES. Calls of active or inactive are those of the source. How the source made its calls: active means hit-call score of the fitted dose curve at least 0.9, where 1 is the maximum; inactive means score below 0.9.

One experiment can be described thus: ATG_PXRE_CIS: Attagene CIS-FACTORIAL HepG2 Assay for human Pregnane X Receptor Element (PXRE) (AID 2282957). As to conditions: HepG2 Attagene CIS-FACTORIAL PXRE reporter, mRNA; actives raise or lower the signal. In a few lines:
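Transfect HepG2 with MRTUs (cis promoter elements); dose chemical, incubate 24 h; isolate RNA, RT with oligo(dT), PCR, 6-FAM label, HpaI cut, CE. Gain/loss fit vs DMSO.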
For the molecule `C=C(C)C(=O)OCCOC1CC2CC1C1C=CCC21` (stereo not drawn), the molecule was called inactive.
The term AC50 denotes the concentration at which the activity in the assay is half-maximal. Consider `C=C(C)CNCC`, for which the AC50 was 52.9 µM (active).
For `CCC1(C)NC(=O)NC1=O` (stereo not drawn), the outcome was inactive.
Regarding `COc1cc(Cl)c(OC)cc1N`, the AC50 is 62.4 µM (active).
In the case of `CCCCC(CC)(CO)CO`, the result was inactive.
For the molecule `CC1(C)C(=O)N(Cl)C(=O)N1Br`, the AC50 is 62.7 µM (active).
In the case of `CC(C)CC(C)CC(O)CC(C)C` (stereo not drawn), the call was inactive.
As for `COC(CC(C)CCCC(C)(C)O)OC` (stereo not drawn), the molecule was classed as inactive.
For the molecule `c1ccc2cc(Nc3ccc(Nc4ccc5ccccc5c4)cc3)ccc2c1`, the result was inactive.
Regarding `CCCCCCCC(=O)OCCCCCC`, the concentration at half-maximal activity (AC50) was 28.2 µM (active).
With `COc1cc([C@@H]2c3cc4c(cc3[C@@H](O[C@@H]3O[C@@H]5CO[C@@H](C)O[C@H]5[C@H](O)[C@H]3O)[C@H]3COC(=O)[C@H]23)OCO4)cc(OC)c1O`, the AC50 was 35.2 µM (active).
For `CC(=O)C(C)O` (stereo not drawn), the result was inactive.
With `CCc1ccc(O)cc1`, the concentration at half-maximal activity (AC50) was 32.3 µM (active).
As to `CCOC(=O)CC(C)O` (stereo not drawn), the molecule was classed as inactive.
`CCOC(=O)CN`: the result was inactive.
Regarding `CCCOC(=O)c1c(Cl)c(Cl)c(Cl)c(Cl)c1C(=O)OCCC`, the AC50 is 1.64 µM (active).
The same measure, in the same setting: then `C/C=C(\C)C(=O)OCCc1ccccc1`, with 27.7 µM (active).
Consider `Cc1ccc(OC(=O)c2ccccc2O)cc1`, for which the call was inactive.
For the molecule `C=C(C)C(=O)OCC(CC)(COC(=O)C(=C)C)COC(=O)C(=C)C`, the AC50 is 10.6 µM (active).
Take `Cc1ccc2c(c1)C(=O)OC2=O`: the result was inactive.
For the molecule `C=Cc1ccc(C)cc1`, the AC50 was 36.9 µM (active).
Consider `CC1(C)C2=CCCC(C)(C)[C@]23CC[C@H]1C3`, for which the concentration at half-maximal activity (AC50) was 1.49 µM (active).
Take `C=CCCC(=O)/C=C/C1C(C)=CCCC1(C)C` (stereo not drawn): the AC50 is 1.18 µM (active).
In the case of `COC(=O)c1ccc([N+](=O)[O-])cc1`, the molecule was classed as inactive.
Still for that read-out and setting: for `Cc1ncc[nH]1` the value was “inactive”; for `O=c1[nH]c(=O)c2cn[nH]c2[nH]1`, “inactive”; for `C[Si](C)(C)O[Si](C)(C)C`, “inactive”.
As to `CCCC(=O)OCCc1ccccc1`, the molecule was called inactive.
As to `Nc1ccc2cc(S(=O)(=O)O)cc(O)c2c1N=Nc1ccccc1C(F)(F)F`, the AC50 was 38.5 µM (active).
On the same count and under the same terms, for `N[C@@H](Cc1cc(I)c(Oc2cc(I)c(O)c(I)c2)c(I)c1)C(=O)O` the value was 6.42 µM (active).
With `O=C(O)CCCCCCCCC(=O)O`, the call was inactive.
Consider `CCOc1ccc(NC(=O)CC(C)O)cc1` (stereo not drawn), for which the result was inactive.
Regarding `Cc1[nH]c(=O)c(C#N)cc1-c1ccncc1`, the call was inactive.
Same read-out and setting: then `[Cl][Au]([Cl])[Cl]`, with “inactive”.
For `Cc1c(Cl)cccc1[N+](=O)[O-]`, the molecule was classed as inactive.
The same measure, in the same setting: then `CCOC(=O)[C@@H](C)Oc1ccc(Oc2nc3ccc(Cl)cc3o2)cc1`, with “inactive”.
As to `CCCCCCOC(=O)CCC`, the AC50 was 24.8 µM (active).
On to `CC1C2CC(CC2C2CCCC(O)C2)C1(C)C` (stereo not drawn), for which the concentration at half-maximal activity (AC50) was 3.04 µM (active).
As to `COc1ccc(N=Nc2cc(C)c(N=Nc3ccc(S(=O)(=O)O)cc3)cc2OC)cc1`, the AC50 is 23.1 µM (active).

Another experiment in a line: ATG_PPRE_CIS: Attagene CIS-FACTORIAL HepG2 Assay for human Peroxisome Proliferator-activated Response Element (PPRE) (AID 2282958). As to conditions: HepG2 PPRE cis-element reporter, Attagene transcription factor profiling; actives raise or lower the signal. The gist of the method: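 Cells are first transfected transiently with the multiplexed reporter library, then dosed for 24 h. Total RNA is reverse-transcribed, amplified, fluorescently end-labeled and HpaI-cut before capillary electrophoresis; activity is fitted bidirectionally against DMSO controls.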
As to `C=C(C)C(=O)OCCOC1CC2CC1C1C=CCC21` (stereo not drawn), the call was inactive.
The same measure, in the same setting: then `C=C(C)CNCC`, with “inactive”; and `CCC1(C)NC(=O)NC1=O` (stereo not drawn), with “inactive”; and `COc1cc(Cl)c(OC)cc1N`, with “inactive”.
For the molecule `CCCCC(CC)(CO)CO`, the molecule was called inactive.
Take `CC1(C)C(=O)N(Cl)C(=O)N1Br`: the result was inactive.
As for `CC(C)CC(C)CC(O)CC(C)C` (stereo not drawn), the molecule was called inactive.
As for `COC(CC(C)CCCC(C)(C)O)OC` (stereo not drawn), the outcome was inactive.
`c1ccc2cc(Nc3ccc(Nc4ccc5ccccc5c4)cc3)ccc2c1`: the result was inactive.
For the molecule `CCCCCCCC(=O)OCCCCCC`, the outcome was inactive.
The same measure, in the same setting: then `COc1cc([C@@H]2c3cc4c(cc3[C@@H](O[C@@H]3O[C@@H]5CO[C@@H](C)O[C@H]5[C@H](O)[C@H]3O)[C@H]3COC(=O)[C@H]23)OCO4)cc(OC)c1O`, with “inactive”; and `CC(=O)C(C)O` (stereo not drawn), with “inactive”; and `CCc1ccc(O)cc1`, with “inactive”.
Still for that read-out and setting: for `CCOC(=O)CC(C)O` (stereo not drawn) the value was “inactive”.
For the molecule `CCOC(=O)CN`, the call was inactive.
Same read-out and setting: for `CCCOC(=O)c1c(Cl)c(Cl)c(Cl)c(Cl)c1C(=O)OCCC` the value was “inactive”; for `C/C=C(\C)C(=O)OCCc1ccccc1`, “inactive”.
As to `Cc1ccc(OC(=O)c2ccccc2O)cc1`, the outcome was inactive.
Still for that read-out and setting: then `C=C(C)C(=O)OCC(CC)(COC(=O)C(=C)C)COC(=O)C(=C)C`, with “inactive”; and `Cc1ccc2c(c1)C(=O)OC2=O`, with “inactive”.
Take `C=Cc1ccc(C)cc1`: the molecule was called inactive.
On the same count and under the same terms, then `CC1(C)C2=CCCC(C)(C)[C@]23CC[C@H]1C3`, with “inactive”; and `C=CCCC(=O)/C=C/C1C(C)=CCCC1(C)C` (stereo not drawn), with “inactive”.
On the same count and under the same terms, then `COC(=O)c1ccc([N+](=O)[O-])cc1`, with “inactive”; and `Cc1ncc[nH]1`, with “inactive”.
As to `O=c1[nH]c(=O)c2cn[nH]c2[nH]1`, the molecule was called inactive.
`C[Si](C)(C)O[Si](C)(C)C`: the outcome was inactive.
The same measure, in the same setting: then `CCCC(=O)OCCc1ccccc1`, with “inactive”; and `Nc1ccc2cc(S(=O)(=O)O)cc(O)c2c1N=Nc1ccccc1C(F)(F)F`, with “inactive”.
For `N[C@@H](Cc1cc(I)c(Oc2cc(I)c(O)c(I)c2)c(I)c1)C(=O)O`, the AC50 was 22.1 µM (active).
For the molecule `O=C(O)CCCCCCCCC(=O)O`, the call was inactive.
Consider `CCOc1ccc(NC(=O)CC(C)O)cc1` (stereo not drawn), for which the result was inactive.
For `Cc1[nH]c(=O)c(C#N)cc1-c1ccncc1`, the call was inactive.
On the same count and under the same terms, then `[Cl][Au]([Cl])[Cl]`, with “inactive”; and `Cc1c(Cl)cccc1[N+](=O)[O-]`, with “inactive”.
As to `CCOC(=O)[C@@H](C)Oc1ccc(Oc2nc3ccc(Cl)cc3o2)cc1`, the half-maximal activity concentration (AC50) is 100 µM (active).
As for `CCCCCCOC(=O)CCC`, the outcome was inactive.
As to `CC1C2CC(CC2C2CCCC(O)C2)C1(C)C` (stereo not drawn), the call was inactive.
`COc1ccc(N=Nc2cc(C)c(N=Nc3ccc(S(=O)(=O)O)cc3)cc2OC)cc1`: the molecule was classed as inactive.
